Measured values reported in PubChem BioAssay (Tox21).
Results filed as inconclusive are left out. Unmarked numbers belong to inactive results. Calls come from the whole dose curve; as a rule, active = well fitted cell-killing curve with a large enough effect in the repeat runs; inconclusive = weak or mixed curves, or effect the other way; inactive = flat fitted curve, though single readings scatter.

Assay: Human pregnane X receptor (PXR) small molecule agonists, qHTS cell viability counter screen (AID 1346977); note: nearly all actives have a fitted effect of over 50% in size
Settings: PXR-Luc HepG2 viability, CellTiter-Fluor, 24 h; series mostly up to 92.4 µM; activity change, negative = cytotoxicity: at the top concentration
From the text: U.S. Tox21 Program National Center for Advancing Translational Sciences [NCATS] NIH Chemical Genomics Center [NCGC] U.S. Environmental Protection Agency [EPA] National Institutes of Environmental Health Sciences [NIEHS] National Toxicology Program [NTP] U.S. Food and Drug Administration [FDA] Tox21 Assay Overview: The human pregnane X receptor (hPXR) regulates the expression of several drug metabolizing enzymes and induction of these proteins is a major mechanism for developing drug resistance in cancer. One such key enzyme catalyzing the drug metabolism is cytochrome P450 3A4 (CYP3A4). Changes in CYP3A4 expression affect drug metabolism, thereby reducing the therapeutic efficacy and altering toxicological response to a drug and which finally causes adverse drug interaction. To screen Tox21 libraries for compounds that activate hPXR-mediated CYP3A4 gene expression, PXR-Luc HepG2 cells were used. Also cytotoxicity of the compounds was tested in parallel by measuring the cell viability using CellTiter-Fluor assay system in the same wells.
Tox21 Assay Protocol Summary: PXR-Luc HepG2 cells were dispensed at 2,000 per well in 5uL of assay medium containing 5% charcoal-stripped FBS into white solid bottom 1536-well plates (Corning Life Sciences, Corning, NY) using a Multidrop Combi (Thermo Scientific, Waltham, MA) dispenser. The assay plates were incubated at 37 C and 5% CO2 for 5hr, and then 23nL of compounds dissolved in DMSO and positive control were transferred using a Pintool station (Wako, San Diego, CA). The assay plates were incubated at 37C and 5% CO2 for 24hr. For cytotoxicity read, after 23hr incubation at 37C, 1uL CellTiter-Fluor reagent (Promega Corporation, Madison, WI) was added to each well of the assay plates using Flying Reagent Dispenser (FRD, Aurora Discovery, San Diego, CA). After 1hr incubation at 37C and 5% CO2, the fluorescence signal was quantified using a ViewLux plate reader (PerkinElmer, Shelton, CT).
% is set by controls: 0 for no effect and ±100 for the full control effect.

Compound | activity change, negative = cytotoxicity
F[Si-2](F)(F)(F)(F)F | -2.55%
Cc1cccc(Nc2ccncc2S(=O)(=O)NC(=O)NC(C)C)c1 | 0.577% [at 42.5 µM]
CC(C)(C)c1ccc(C=O)cc1 | 0.0454%
CC(=O)OC[C@H]1O[C@@H](OC(C)=O)[C@H](OC(C)=O)[C@@H]1OC(C)=O | 15% [at 42.5 µM]
CCCCCCCCC(=O)OCC | 3.15%
CCOC(=O)OCC/C(SC(=O)OCC)=C(\C)N(C=O)Cc1cnc(C)nc1N | 6.04% [at 42.5 µM]
Nc1ccnc(=O)[nH]1 | -2.71%
CCOC(=O)CC(CC(=O)OCC)(OC(C)=O)C(=O)OCC | -1.08%
CNC(=O)C(c1ccccc1)c1ccccc1 | 10%
O=S(=O)(O)SSS(=O)(=O)O | -1.49%
C=CCOc1c(Br)cc(C(C)(C)c2cc(Br)c(OCC=C)c(Br)c2)cc1Br | -4.42% [at 42.5 µM]
CCOc1ccc(NC(=O)OC(C)C)cc1OCC | 9.5%
CCCCCCCCCCCCC1CO1 (stereo not given) | -3.22%
CC(CC(=O)O)CC(C)(C)C (stereo not given) | 11%
COc1cccc2sc(N)nc12 | -4.49%
OCCCCCCCl | 2.29%
CC(C)(CO)[C@@H](O)C(=O)NCCCO | 7.31% [at 42.5 µM]
CCCCCCCCCOCC1CO1 (stereo not given) | 0.993%
FC(F)(F)/C(=N\OCC1OCCO1)c1ccc(Cl)cc1 | -0.357%
CCCCOC(=O)C(C)OC(=O)CCC (stereo not given) | 1.26%

Compound | activity change, negative = cytotoxicity
CCOC(=O)CC#N | 0.238%
Cc1ccccc1C(=O)N1CC/C(=N\OS(=O)(=O)O)c2ccc(Cl)cc21 | -0.203% [at 42.5 µM]
O=c1[nH]c(=O)c2[nH]c(=O)[nH]c2[nH]1 | -1.5% [at 8.39 µM]
CNC(=O)NC | 3.29%
Cc1c(C(C)C)c(=O)n(-c2ccccc2)n1C | 0.448% [at 42.5 µM]
C=COCCOCCOC=C | 0.759%
NS(=O)(=O)c1cc2c(cc1Cl)NC(CC1CCCC1)NS2(=O)=O (stereo not given) | 13.4% [at 42.5 µM]
CCCO | 1.14%
CC(=O)c1ccc2c(c1)CCCC2 | 3.16%
CCCCCCCCCCCCOC(C)=O | 8.69%
CC(C)COC(=O)COc1ccc(Cl)cc1Cl | 14.1%
C[C@@H]1C[C@H]2[C@@H]3C[C@H](F)C4=CC(=O)C=C[C@]4(C)[C@@]3(F)[C@@H](O)C[C@]2(C)[C@@]1(O)C(=O)CO | -1.09% [at 42.5 µM]
O=C(c1ccc2c(c1)C(=O)OC2=O)c1ccc2c(c1)C(=O)OC2=O | 4.47%
COc1ccc(/C=N/NC(=O)c2ccncc2)cc1OC | 1.58% [at 42.5 µM]
CCC(C)(CCC(C)C)C(=O)[O-].CCC(C)(CCC(C)C)C(=O)[O-].[Zn+2] (stereo not given) | 3.36%
CCOC(=O)CCc1ccccc1 | -2.18%
CCCOCCOCCOCCO | 17.9%
CCC(=O)OCCC(C)CCC=C(C)C (stereo not given) | 4.35%
Cc1cc(O)c2c(c1)C(=O)c1cccc(O)c1C2=O | -21.4% [at 42.5 µM]
N#CCCOCCOCCC#N | 11.1%
